A short description of experiment [1]: Quantitative highthroughput screen to assess conditional lethalithy of NOMO1 cells grown in RPMI1640 with dialyzed fetal bovine serum (RPMI+ds) (AID 1963877).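 For viability: series mostly up to about 46 µM; 100% = DMSO control wells and 0% = empty wells.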 Note: nearly all actives have a fitted effect of over 30% in size. The method in brief: (§1)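 Each medium arm—HPLM with 10% dialyzed FBS, or RPMI1640 with 5 mM glucose and 10% untreated or dialyzed FBS—was screened against an 11-point, 3-fold compound titration for 48 h at 37 °C, with CellTiter-Glo luminescence as endpoint.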

Experiment [2] is described as follows: Quantitative highthroughput screen to assess conditional lethalithy of NOMO1 cells grown in Human Plasma-Like Medium with dialyzed fetal bovine serum (HPLM+ds) (AID 1963878).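 For viability: 100% = DMSO wells and 0% = empty wells on each plate.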 Note: nearly all actives have a fitted effect of over 35% in size. In short, it runs like this: as §1
Experiment [3] is described as follows: Quantitative highthroughput screen to assess conditional lethalithy of P12 Ichikawa cells grown in Human Plasma-Like Medium with dialyzed fetal bovine serum (HPLM+ds) (AID 1963879). For viability: series mostly up to about 46 µM. Note: nearly all actives have a fitted effect of over 35% in size. The settings on record: Potency: viability. In short, it runs like this: as §1
A short description of experiment [4]: Quantitative highthroughput screen to assess conditional lethalithy of P12 Ichikawa cells grown in RPMI1640 with dialyzed fetal bovine serum (RPMI+ds) (AID 1963880).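 For viability: 100% = DMSO wells and 0% = empty wells on each plate.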 Note: nearly all actives have a fitted effect of over 35% in size. To be noted: Potency: P12-Ichikawa viability. The method in brief:
as §1

Experiment [5] is described as follows: Quantitative highthroughput screen to assess conditional lethalithy of P12 Ichikawa cells grown in RPMI1640 with untreated serum (RPMI+s) (AID 1963881).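 For viability: series mostly up to about 46 µM; 100% = DMSO wells and 0% = empty wells without cells.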 Note: nearly all actives have a fitted effect of over 35% in size. The settings on record: Potency: viability. The method in brief:
as §1

The nature of experiment [6]: Quantitative highthroughput screen to assess conditional lethalithy of SEM cells grown in Human Plasma-Like Medium with dialyzed fetal bovine serum (HPLM+ds) (AID 1963882). For viability: series mostly up to about 46 µM. Note: nearly all actives have a fitted effect of over 35% in size. The method in brief:
as §1

Experiment [7] can be described thus: Quantitative highthroughput screen to assess conditional lethalithy of SEM cells grown in RPMI1640 with unreated serum (RPMI+s) (AID 1963883).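 For viability: 100% = DMSO wells and 0% = empty wells without cells.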 Note: nearly all actives have a fitted effect of over 35% in size. The method in brief: as §1
Experiment [8] can be described thus: Quantitative highthroughput screen to assess conditional lethalithy of SEM cells grown in RPMI1640 with dialyzed fetal bovine serum (RPMI+ds) (AID 1963884).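 For viability: series mostly up to about 46 µM; 100% = DMSO control wells and 0% = empty wells without cells.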 Note: nearly all actives have a fitted effect of over 35% in size. The method in brief: as §1
Experiment [9] is described as follows: Quantitative highthroughput screen to assess conditional lethalithy of NOMO1 cells grown in RPMI1640 with untreated serum (RPMI+s) (AID 1963876).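 For viability: 100% = DMSO wells and 0% = empty wells without cells.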 Note: nearly all actives have a fitted effect of over 35% in size. In short, it runs like this: as §1
A short description of experiment [10]: Cellular viability qHTS for adrenocortical cancer (ACC) cell line SW-13 (AID 1963989).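 For activity (max response): cells grown in serum-free medium with ITS supplement; % is set by controls: 0 for no effect and ±100 for the full control effect.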 Note: nearly all actives have a fitted effect of over 65% in size. To be noted: SW-13 ACC cells viability, CellTiter-Glo, 48 h; activity (max response): active compounds read low. The method in brief:
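IC50 and maximal-response values come from four-parameter logistic fits of titration data. SW-13 cells in serum-free medium received compounds (up to 46 uM final) for 48 h before CellTiter-Glo luminescence.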

Experiment [11] is described as follows: Cellular viability qHTS for adrenocortical cancer (ACC) cell line NCI-H295R (AID 1963990). Note: nearly all actives have a fitted effect of over 60% in size. The method in brief: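 Adrenocortical carcinoma cells, suspended at 300 000 cells/mL in serum-free DMEM plus ITS, rested overnight before pin transfer of compound. After two days' incubation, ATP-dependent luminescence was recorded and curve-fitted.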

Data on 23 molecules can be found in PubChem BioAssay (NCATS).

The structures appear in SMILES notation. Results filed as inconclusive are left out. Some structures have more than one record in an assay (separate samples or runs), and their calls can disagree. Values without a mark were called inactive. The source made the active and inactive calls. Calls come from the whole dose curve; as a rule, active = well fitted curve in the direction sought with a large enough effect; inconclusive = small, poorly fitted or top-dose-only effect, or another doubt; inactive = no such curve, though single readings can be large; an effect the other way counts as inactive or inconclusive.
Potency is the fitted concentration of half-maximal effect.

Consider `O=C(O)C1=CO[C@@H](O[C@@H]2O[C@H](CO)[C@H](O)[C@H](O)[C@H]2O)[C@@H]2C(CO)=CC[C@H]12`, for which the Potency result in experiment [1], in experiment [2], in [3], in experiment [4], in experiment [5] and in experiment [6] was “inactive” throughout. In addition, the Potency entry in experiment [7] and in [8] was “inactive” throughout.
`OCc1ccccc1O[C@@H]1O[C@H](CO)[C@H](O)[C@H](O)[C@H]1O`: the results for the Potency in [1], in [2] and in experiment [4] were 13.2 µM (active), 7.43 µM (active) and 16.6 µM (active), respectively.
In the case of `Cc1cccc(-c2[nH]ncc2-c2ccc3ncccc3n2)n1`, the Potency result in [9] and in [11] was “inactive” each time. Besides, the activity (max response) in experiment [10] is 4.45%.
With `CCCCCCCN(CC)CCCC(O)c1ccc(NS(C)(=O)=O)cc1` (stereo not drawn), the Potency result in experiment [1], in experiment [2] and in experiment [11] was “inactive” each time. In addition, the figures for the Potency in experiment [3] and in experiment [4] were 13.2 µM (active) and 18.7 µM (active), respectively. The activity (max response) in experiment [10] was -11.3%.
Take `CO[C@@H](C(=O)N1Cc2[nH]nc(NC(=O)c3ccc(N4CCN(C)CC4)cc3)c2C1)c1ccccc1`: the Potency in experiment [9] is 0.148 µM (active); in [6] it was 0.132 µM (active); in experiment [7] it was 0.0743 µM (active); in [8], 0.0833 µM (active).
As for `Cc1ccc(-c2cc(C(F)(F)F)nn2-c2ccc(S(N)(=O)=O)cc2)cc1`, the Potency entry in experiment [1], in experiment [2], in experiment [4], in experiment [5], in experiment [6] and in experiment [7] was “inactive” in each case. The Potency result in [8] and in experiment [11] was “inactive” in each case. Further, the Potency in [10] was 23.1 µM (active). In addition, the activity (max response) in [10] is -6.62%.
`CC=CC[C@@H](C)C(=O)[C@H]1C(=O)N[C@@H](C(C)C)C(=O)N(C)CC(=O)N(C)[C@@H](CC(C)C)C(=O)N[C@@H](C(C)C)C(=O)N(C)[C@@H](CC(C)C)C(=O)N[C@@H](C)C(=O)N[C@H](C)C(=O)N(C)[C@@H](CC(C)C)C(=O)N(C)[C@@H](CC(C)C)C(=O)N(C)[C@@H](C(C)C)C(=O)N1C`: the Potency result in experiment [9] was “inactive”. The Potency in experiment [7] is 14.8 µM (active).
Turning to `CC(O)=C(C#N)C(=O)Nc1ccc(C(F)(F)F)cc1`, the Potency result in [1], in experiment [2], in experiment [3] and in [5] was “inactive” each time.
Regarding `C[C@@H](Cc1cc2c(c(C(N)=O)c1)N(CCCO)CC2)NCCOc1ccccc1OCC(F)(F)F`, the Potency entry in experiment [1], in experiment [2], in experiment [3], in experiment [4], in [5] and in experiment [6] was “inactive” each time. Besides, the Potency result in experiment [7] and in experiment [8] was “inactive” in each case.
Regarding `Nc1ccc(-c2ccc3ncc4ccc(=O)n(-c5cccc(C(F)(F)F)c5)c4c3c2)cn1`, the Potency in experiment [9] was 0.0833 µM (active); in experiment [3], 0.148 µM (active); in [10], 0.708 µM (active); in experiment [11], 0.126 µM (active).
Take `CN[C@@H]1[C@@H](O)[C@@H](O[C@@H]2[C@@H](O)[C@H](O[C@H]3O[C@H](CN)[C@@H](O)[C@H](O)[C@@H]3O)[C@@H](N)C[C@@H]2NC(=O)[C@@H](O)CN)OC[C@]1(C)O`: the Potency entry in [1], in [2], in experiment [3], in [4], in experiment [6] and in [7] was “inactive” in each case. For the same molecule, in experiment [8], the Potency entry is “inactive”.
On to `C=C1C(=O)OC2C=C(C)CCC=C(C)CCC12` (stereo not drawn), for which the Potency result in [9] was “inactive”. In addition, the Potency in experiment [8] is 23.5 µM (active).
Regarding `COc1cc(F)c(C(C)C)cc1-c1ccc(C(F)(F)F)cc1CN1C(=O)O[C@H](c2cc(C(F)(F)F)cc(C(F)(F)F)c2)[C@@H]1C`, the Potency entry in [1], in experiment [2], in experiment [3], in experiment [4], in experiment [6] and in experiment [7] was “inactive” in each case. The Potency result in [8] and in [11] was “inactive” throughout. Moreover, the activity (max response) in [10] was -14.8%.
Take `CC1=C(C(=O)O)N2C(=O)[C@@H](NC(=O)C(N)c3ccccc3)[C@H]2SC1` (stereo partly drawn): the Potency entry in experiment [1], in experiment [2], in experiment [3], in [5], in experiment [6] and in [7] was “inactive” in each case. Further, the Potency entry in [8] is “inactive”.
Take `CC[C@H]1OC(=O)[C@H](C)[C@@H](O[C@H]2C[C@@](C)(OC)[C@@H](O)[C@H](C)O2)[C@H](C)[C@@H](O[C@@H]2O[C@H](C)C[C@H](N(C)C)[C@@H]2O)[C@](C)(OC)C[C@@H](C)C(=O)[C@H](C)[C@@H](O)[C@]1(C)O`: the Potency entry in experiment [1], in experiment [2], in [3], in experiment [4], in experiment [5] and in experiment [6] was “inactive” in each case. Moreover, the Potency entry in experiment [7] and in experiment [8] was “inactive” throughout.
On to `COC(=O)N[C@H](C(=O)N1CCC[C@@H]1c1ncc(-c2ccc(-c3ccc(-c4cnc([C@@H]5CCCN5C(=O)[C@@H](NC(=O)OC)C(C)C)[nH]4)cc3)cc2)[nH]1)C(C)C`, for which the Potency entry in [1], in [2], in experiment [3], in [4], in experiment [5] and in experiment [6] was “inactive” each time.
Take `CS(=O)(=O)c1ccc(Oc2cc(F)cc(C#N)c2)c2c1[C@H](O)C(F)(F)C2`: the Potency result in experiment [1], in [2], in experiment [3], in [4], in experiment [5] and in experiment [11] was “inactive” each time. Further, the activity (max response) in experiment [10] was 10.8%.
For the molecule `CN(C(Cc1ccc(OS(=O)(=O)c2cccc3cnccc23)cc1)C(=O)N1CCN(c2ccccc2)CC1)S(=O)(=O)c1cccc2cnccc12` (stereo not drawn), the Potency result in experiment [9] and in [11] was “inactive” in each case. Further, the Potency was 18.7 µM (active) in [4] and 14.8 µM (active) in experiment [5].
As for `C=CCNc1c(O)cc2c(O)c1C[C@@H](C)C[C@H](OC)[C@@H](O)[C@@H](C)C=C(C)[C@H](OC(N)=O)[C@@H](OC)C=CC=C(C)C(=O)N2`, the Potency was 10.5 µM (active) in [9], 1.66 µM (active) in experiment [6] and 0.833 µM (active) in [8].
As to `COc1cc2nc(N3CCN(C(=O)C4COc5ccccc5O4)CC3)nc(N)c2cc1OC` (stereo not drawn), the Potency result in [9], in experiment [4], in [5], in experiment [6] and in experiment [8] was “inactive” each time.
Consider `CO[C@H]1C=CO[C@@]2(C)Oc3c(C)c(O)c4c(O)c(c(C=NN5CCN(C)CC5)c(O)c4c3C2=O)NC(=O)C(C)=CC=C[C@H](C)[C@H](O)[C@@H](C)[C@@H](O)[C@@H](C)[C@H](OC(C)=O)[C@H]1C`, for which the Potency result in experiment [9] and in experiment [8] was “inactive” throughout. The Potency in experiment [4] was 2.38 µM (active); in experiment [5], 3.78 µM (active).
With `CC(=O)O[C@H]1C[C@@H]2CC[C@H]3[C@H]4C[C@H]([N+]5(C)CCCCC5)[C@@H](OC(C)=O)[C@@]4(C)CC[C@@H]3[C@@]2(C)C[C@H]1N1CCCCC1`, the Potency result in [1], in [2], in experiment [3], in experiment [5], in [6] and in experiment [7] was “inactive” each time. Besides, in experiment [8], the Potency result was “inactive”.
For `C[C@@H]1[C@H](O)[C@@H](C)C=CC=CC=CC=CC=CC=CC=C[C@H](O[C@@H]2O[C@H](C)[C@H](O)[C@H](N)[C@@H]2O)C[C@@H]2O[C@](O)(C[C@@H](O)C[C@@H](O)[C@H](O)CC[C@@H](O)C[C@@H](O)CC(=O)O[C@H]1C)C[C@H](O)[C@@H]2C(=O)O`, the Potency result in experiment [1], in [2], in experiment [3], in experiment [4], in [5] and in [6] was “inactive” in each case. In addition, the Potency result in experiment [8] was “inactive”.
